Source: PubChem (National Center for Advancing Translational Sciences (NCATS))
PNC inhibitor: perinucleolar compartment assembly inhibition | activity change (PNC), negative = inhibition, % at 10 µM | PC3M PTB-GFP, PNC prevalence imaging, 16 h; stronger effect = lower value | hit rate 3.1% among 140,000;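 active means readout at or below -70, meaning at least 70% loss of cells showing the perinucleolar compartment, a nuclear body marking cancer cells; inconclusive means readout between -30 and a set limit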
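PC3M cells stably expressing PTB-GFP, 750–1000 cells/well, treated 16 h at 37 °C with compound (23 nl of library stock), in duplicate. After paraformaldehyde fixation and Hoechst stain, imaged at 20x; PNC prevalence scored by image analysis.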
HPGD inh: inhibitors of human 15-hydroxyprostaglandin dehydrogenase (HPGD); P15428; purified HPGD, NADH fluorescence kinetic, PGE2 substrate; Potency, µM, hits mostly inhibitors; hit rate 4.3% among 150,000
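20 nM HPGD preincubated 15 min at room temperature with compound in 50 mM Tris-HCl pH 8, 0.01% Tween 20. Started with 1 mM NAD+ and 30 uM prostaglandin E2; NADH fluorescence (360/450 nm) read 5 times over 30-s intervals, last minus first.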
12-hLO inh: inhibitors of human 12-lipoxygenase (ALOX12) | Potency, µM (top dose mostly 57.1 µM), actives largely listed as inhibitors | hit rate 0.12% among 150,000 | purified 12-hLO, xylenol orange hydroperoxide absorbance | AID 1452 | P18054; active means well fitted inhibition curve with a large enough effect; inconclusive means small, poorly fitted or top-dose-only effect; further: nearly all actives have a fitted effect of over 55% in size
Target sequence (P18054 whole entry, looked up): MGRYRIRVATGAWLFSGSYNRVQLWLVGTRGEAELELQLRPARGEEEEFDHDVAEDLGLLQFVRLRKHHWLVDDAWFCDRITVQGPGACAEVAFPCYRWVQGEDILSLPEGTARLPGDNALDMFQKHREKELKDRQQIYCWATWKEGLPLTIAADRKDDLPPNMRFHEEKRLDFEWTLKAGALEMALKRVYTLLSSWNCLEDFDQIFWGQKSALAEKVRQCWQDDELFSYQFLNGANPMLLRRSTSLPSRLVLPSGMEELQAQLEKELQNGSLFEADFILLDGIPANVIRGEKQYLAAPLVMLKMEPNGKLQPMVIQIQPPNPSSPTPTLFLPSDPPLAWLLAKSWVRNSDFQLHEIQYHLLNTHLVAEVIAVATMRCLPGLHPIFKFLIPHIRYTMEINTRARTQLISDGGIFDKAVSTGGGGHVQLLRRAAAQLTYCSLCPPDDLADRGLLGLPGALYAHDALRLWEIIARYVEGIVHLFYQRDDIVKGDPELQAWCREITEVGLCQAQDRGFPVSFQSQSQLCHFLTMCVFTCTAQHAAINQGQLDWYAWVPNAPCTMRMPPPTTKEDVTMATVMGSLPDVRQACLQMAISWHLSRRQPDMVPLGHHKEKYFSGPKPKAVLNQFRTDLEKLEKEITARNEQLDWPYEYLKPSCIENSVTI
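Hydroperoxide output read as Fe(III)-xylenol orange absorbance, 573-to-405 nm ratio, after 30 min reaction with 40 uM arachidonic acid. Enzyme: 150 nM purified human 12hLO, 15 min compound preincubation; 25 mM Hepes pH 7.0, room temperature.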
Lamin A splicing: changes lamin A minigene splicing in HeLa cells; Potency, µM (highest dose often 46.1 µM), actives largely listed as inhibitors; AID 1487; hit rate 0.01% among 200,000; HeLa LMNA splicing GFP/RFP minigene ratio, 48 h; active means well fitted inhibition curve with a large enough effect in the signal ratio, with a control signal flat, not every such curve was filed as active; inconclusive means small, poorly fitted or top-dose-only effect, or effect the other way, or a change in a side signal; the % refers to the signal ratio
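S3 HeLa stable clones carrying a lamin A-EGFP splicing minigene plus DsRed2 were seeded at 600 cells/well in Opti-MEM with 2% FBS, pin-dosed and incubated 48 h at 37°C. Acumen cytometry (488 nm) gave the GFP/RFP total-intensity ratio.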
ALDH1A1 inh: ALDH1A1 (human) enzyme inhibition | P00352 | Purified ALDH1A1, NADH fluorescence, propionaldehyde substrate | Potency, µM (top dose mostly 75.3 µM), hits mostly inhibitors | hit rate 7.3% among 220,000 | AID 1030
A number is an active result; . = inactive; ? = inconclusive; / = no result given; [ ] = remark or other dose. In the library only some 10% were active in any assay of this set; here they are far more common. Unless noted, the call rests on the fitted dose curve; in most records, active means well fitted inhibition curve with a large enough effect (not every such curve was filed as active); inconclusive means small, poorly fitted or top-dose-only effect, or another doubt; inactive means no such curve, though single readings can be large or run the other way.

SMILES	PNC inhibitor	HPGD inh	12-hLO inh	Lamin A splicing	ALDH1A1 inh
Cc1ccc(C=C2C(=O)c3ccccc3C2=O)s1	.	13µM	.	.	0.5µM
Oc1ccccc1C1Nc2cccc3cccc(c23)N1	.	?	?	.	23.8µM
O=C(C1=C[C@H](C2CCCCC2)C[C@H](OCCCCO)O1)N1CCN(Cc2ccccc2)CC1	/	/	/	/	14µM
Nc1c(N=Nc2ccccc2F)c(=O)[nH]n1-c1ccccc1	.	.	.	.	.
O=C(c1ccco1)N1CCC2(CCCN(Cc3ccccc3)C2)CC1	/	.	.	/	28µM
Cc1cccc(CCNC(=O)C2CCCN(S(=O)(=O)c3cccc4nsnc34)C2)c1 (configuration not stated)	-95	.	.	.	.
COc1cccc(Cn2c(CNC(=O)C(C)C)nc3cccnc32)c1	/	/	/	.	/
COc1ccc(C(=O)N(Cc2ccco2)Cc2cccs2)c(O)c1	?	?	.	.	13µM
S=c1[nH]nc(COc2ccc(Cl)cc2)n1C1CCCCC1	.	14.1µM	.	.	?
CCOc1ccc(CNC(=S)N/N=C\c2ccc([N+](=O)[O-])cc2)cc1	-92	.	.	.	3.2µM
Cc1ccsc1C(=O)NNC(=O)C1CCCCC1C(=O)O (configuration not stated)	?	.	.	.	22µM
COC(=O)CNC(=O)CCc1nnc(C2(c3ccc(Cl)cc3)CCC2)o1	/	/	/	.	8.9µM
Cc1scc(C(=O)N2CCN(c3ccc(Cl)cc3)CC2)c1C	/	/	/	/	20µM
Fc1ccccc1CSc1nc2ccccc2[nH]1	?	20µM	.	.	12.6µM
O=C1C=C(c2ccccc2)OC(=O)C1C(=O)c1ccccc1 (configuration not stated)	-100.0	.	.	.	?
Cc1cccc(C)c1OCc1nnc2c3cnn(C)c3ncn12	.	.	.	.	?
Cc1ccc(N2CC(NC(=O)c3cccs3)CC2=O)cc1C (configuration not stated)	/	/	/	.	/
O=C(CCN1CCOCC1)c1ccc2c(c1)OCCO2	.	.	.	.	0.447µM
Cc1ccc(CNC(=O)C2CCN(S(=O)(=O)N3CCCCC3)CC2)cc1	/	/	/	.	?
Cc1ccc(/C=N/n2c(-c3ccncc3)n[nH]c2=S)cc1	?	20µM	.	.	?
Cc1ccccc1OCC(=O)N/N=C1\SCC(=O)N1Cc1ccccc1	.	.	.	?	.
CSC(N)=NCCC[C@H](N)C(=O)O	/	.	/	.	.
CCOC(=O)/C(C#N)=C\c1cn(C)c2ccccc12	/	/	/	/	.
CC(C)=CCC[C@](C)(O)C1CC=C(C)CC1 (some centres not stated)	/	.	.	/	.
O=S(=O)(CCSc1ccccn1)c1nc2ccccc2s1	.	.	.	?	0.224µM
SMILES	PNC inhibitor	HPGD inh	12-hLO inh	Lamin A splicing	ALDH1A1 inh
COc1ccc(NC(=O)CCn2cnnn2)cc1	/	/	/	.	/
CCOc1ccc(C2C(C(=O)c3ccco3)=C(O)C(=O)N2Cc2cccnc2)cc1OC (configuration not stated)	.	.	.	.	25.1µM
CC1(C(=O)CSc2ncn[nH]2)CCC(=O)O1 (configuration not stated)	.	.	.	.	?
O=C(CSc1nccc(=O)[nH]1)N1N=C2/C(=C/c3ccco3)CCCC2C1c1ccco1 (configuration not stated)	/	/	/	.	14.1µM
CC1CCCN(C(=O)Cc2ccc(F)cc2)C1 (configuration not stated)	?	.	.	.	?
CCOC(=O)CSC1=C(C#N)C(c2ccccc2F)C(C(C)=O)=C(C)N1 (configuration not stated)	.	.	.	.	?
COc1ccc2cnnc(SCC(=O)Nc3ccccc3)c2c1OC	.	25µM	.	.	?
N#C/C(=C\c1cn(CCOc2ccccc2F)c2ccccc12)C(=O)NCc1cccs1	?	.	.	.	.
COC(=O)N1CCC2(CC1)CN(C(=O)Nc1ccccc1)C2	/	.	.	/	.
